TDP1 inh: qHTS Assay for Inhibitors of Tyrosyl-DNA Phosphodiesterase (TDP1) | recombinant TDP1, AlphaScreen DNA substrate cleavage | hit rate 0.28% among 350,000 | AID 485290, 2010 | Potency, µM (highest dose often 130 µM), inactives show top-dose activity change, negative = inhibition, most hits filed as inhibitors | Tyrosyl-DNA phosphodiesterase 1 (Homo sapiens), Q9NUW8; also: potency is read from the fitted curve at half-maximal effect; nearly all actives have a fitted effect of over 40% in size
Target sequence (Q9NUW8 whole entry, looked up): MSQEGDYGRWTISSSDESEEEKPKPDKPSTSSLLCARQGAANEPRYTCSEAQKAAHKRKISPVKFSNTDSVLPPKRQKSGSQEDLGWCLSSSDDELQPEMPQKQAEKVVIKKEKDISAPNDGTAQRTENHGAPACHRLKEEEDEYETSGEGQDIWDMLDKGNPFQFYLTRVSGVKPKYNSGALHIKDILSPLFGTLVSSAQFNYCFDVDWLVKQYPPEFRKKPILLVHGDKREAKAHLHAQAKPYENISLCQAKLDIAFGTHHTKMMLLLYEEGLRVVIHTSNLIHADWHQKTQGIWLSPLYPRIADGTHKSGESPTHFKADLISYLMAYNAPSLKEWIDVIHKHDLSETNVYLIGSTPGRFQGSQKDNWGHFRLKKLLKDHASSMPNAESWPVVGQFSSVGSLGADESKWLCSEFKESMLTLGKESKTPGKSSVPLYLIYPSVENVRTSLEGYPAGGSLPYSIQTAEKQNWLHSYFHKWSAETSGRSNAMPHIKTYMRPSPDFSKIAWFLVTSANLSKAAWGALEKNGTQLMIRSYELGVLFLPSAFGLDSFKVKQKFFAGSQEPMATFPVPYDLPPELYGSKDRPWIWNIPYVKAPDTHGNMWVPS
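Recombinant human Tdp1 (E. coli-expressed, 1 nM final) preincubated with compounds 15 min at room temperature, then 5'-biotin/3'-phosphotyrosine-FITC DNA substrate (15 nM final) added for 5 min. AlphaScreen beads (10 ug/ml final) added 10 min; cleavage lowers signal.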
DT40 TDP1 no CPT: qHTS for Inhibitors of human tyrosyl-DNA phosphodiesterase 1 (TDP1): qHTS in cells in absence of CPT; DT40 Tdp1-/- hTDP1 cells, no CPT, ATP luminescence, 48 h; Potency, µM (series often up to 46.2 µM), for the others: top-dose activity change, negative = growth inhibition, hits mostly inhibitors; hit rate 15% among 420,000; AID 686978, 2013; also: potency is read from the fitted curve at half-maximal effect; nearly all actives have a fitted effect of over 55% in size
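Chicken DT40 Tdp1-/- cells complemented with human TDP1, screened without camptothecin (DMSO vehicle only), 400 cells/well. Compounds pin-transferred, cells incubated at 37 °C for at least 48 hr. Growth read as ATP-dependent luminescence (CellTiter-Glo, 30 min at RT).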
ELG1 DNA repair: qHTS screen for small molecules that inhibit ELG1-dependent DNA repair in human embryonic kidney (HEK293T) cells expressing luciferase-tagged ELG1; HEK293T ELG1-luciferase reporter, luminescence, 16 h; DNA damage induced by 5-fluorouridine; hit rate 2.3% among 330,000; Potency, µM (titrated, usually from 46.1 µM), for the others: at the top dose activity change, negative = inhibition, actives largely listed as inhibitors; AID 504467, 2011; also: potency is read from the fitted curve at half-maximal effect; nearly all actives have a fitted effect of over 55% in size
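5-Fluorouridine DNA damage + compound/DMSO, 2,000 cells/well, 16 h, 37 °C/5% CO2. ONE-Glo, 30 min RT, luminescence. Readout = decrease in reporter signal.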
Giardia killer: Small Molecules that selectively kill Giardia lamblia: qHTS. activity change, % at 7.66 µM, hits read low. hit rate 0.15% among 340,000. Giardia lamblia trophozoite viability; in the data active = activity change below about -80%; inconclusive = between about -30% and that limit;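 also: parasites exposed to compound for two days anaerobically before the ATP read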
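Giardia trophozoites, 100 cells per well, were exposed to compounds for 48 hrs at 37 deg C under anaerobic conditions; viability was then read as ATP content by bioluminescence after 15-30 min at room temperature.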
IL1B secr inh: qHTS for Inhibitors of Inflammasome Signaling: IL-1-beta AlphaLISA Primary Screen; hit rate 4.7% among 360,000; THP-1 LPS/ATP IL-1B secretion, AlphaLISA, 16 h; stronger effect = lower value; activity change, % at 57.5 µM; in the data active = activity change below about -50%; inconclusive = mostly about -30% to -49%
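Secreted IL-1B measured by AlphaLISA bead assay after 16 h compound exposure of THP-1 cells; compounds (final up to 57.5 uM) added 1 h before LPS (250 ng/mL) and ATP (1.25 mM) stimulation; lower signal means less secretion.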
TDP1 cell CPT: qHTS for Inhibitors of human tyrosyl-DNA phosphodiesterase 1 (TDP1): qHTS in cells in presence of CPT. AID 686979, 2013. chicken DT40 Tdp1-/-;hTDP1 cells + 20 nM CPT, ATP luminescence, 48 h. hit rate 12% among 420,000. Potency, µM (doses to about 46.2 µM), for inactives: at the highest dose activity change, negative = growth inhibition, most hits filed as inhibitors; also: potency is read from the fitted curve at half-maximal effect; nearly all actives have a fitted effect of over 55% in size
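Chicken DT40 Tdp1-/- cells complemented with human TDP1, 400 cells/well, exposed to compounds plus 20 nM camptothecin for at least 48 h at 37 C; viability read as ATP content by CellTiter-Glo luminescence.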
Active calls of the source: *; ? = inconclusive; . = not tested or not shown; ! = not confirmed by another sample; [ ] = another dose, or the depositor's remark. A selection: hits, their analogues and other compounds. The true share with any hit is near 19%. Unless noted, calls follow the shape of the dose curve; as a rule, active = well fitted curve in the direction sought with a large enough effect; inconclusive = small, poorly fitted or top-dose-only effect, or another doubt; inactive = no such curve, though single readings can be large; an effect the other way counts as inactive or inconclusive. % is scaled to controls: 0 for no effect and ±100 for the full control effect.

SMILES	TDP1 inh	DT40 TDP1 no CPT	ELG1 DNA repair	Giardia killer	IL1B secr inh	TDP1 cell CPT
O=C(c1cc2nc(-c3ccco3)cc(C(F)(F)F)n2n1)N1CCN(c2ccc(F)cc2)CC1	5%	?	?	4	-76*	?
C[C@H](NC(=O)c1nc[nH]c1C(=O)NCC(=O)OCc1ccccc1)C(=O)OCc1ccccc1	.	?	-22%	8	35	-7%
COc1cccc(-c2cnc(C(O)c3ccc(F)c(C)c3)[nH]2)c1 (stereo not given)	.	?	.	.	27	?
COc1ccc(-c2nnc(SCC(=O)Nc3ccc(C)c(C)c3)s2)cc1	5%	?	.	.	.	-28%
CCC(=O)N1CCc2cc(S(=O)(=O)NCc3ccc(C)cc3)ccc21	2%	18µM*	.	.	.	23µM*
CCOc1cc(N2CCOCC2)c(OCC)cc1NC(=O)CSc1ncccc1C(=O)O	2%	6.5µM*	10%	-16	19	?
NC(=NCCCCCCN=C(N)/N=C(\N)Nc1ccc(Cl)cc1)/N=C(\N)Nc1ccc(Cl)cc1	9%	13µM*!	-10%	8	-100*!	16µM*!
CN(C)C(C(=O)NC1CCCCC1)c1ccc(Cl)cc1 (stereo not given)	-2%	?	-13%	3	-5	-24%
COc1ccc(F)cc1C(=O)C1CCCN(Cc2cn(C)c3ccccc23)C1 (stereo not given)	4%	13µM*	10%	20	-78*	15µM*
O=C(Cn1nc2sc3ccccc3n2c(=O)c1=O)c1ccc(Cl)cc1	5%	-21%	26%	6	36	-11%
O=C(c1ccc(Br)o1)N1CCN(c2ccc3nnc(-c4ccc(F)cc4)n3n2)CC1	9%	18µM*	?	?	-3	?
COc1ccc(NC(=S)N2CCN(Cc3ccco3)CC2)c(OC)c1	4%	13µM*	?	-6	0	?
O=C(COC(=O)c1ccccc1OCC(=O)Nc1ccc(Br)cc1)Nc1ccccc1	2%	?	11%	-3	12	?
COc1ccc(CNC(=O)CN(C)Cc2ccc(SC)cc2)cc1	8%	?	-1%	1	-30	?
FC(F)c1nc2nc(Cl)c(Cl)nc2[nH]1	.	?	.	.	41	16µM*
CCc1ccc(C(=O)c2cn(CC(=O)NC3CCCCC3)c3nc(C)ccc3c2=O)cc1	-5%	2%	.	.	.	3%
C=C(CN(C)C)C(=O)c1ccc(OC2OC(COC(C)=O)C(OC(C)=O)C(OC(C)=O)C2OC(C)=O)cc1 (stereo not given)	.	0.58µM*	.	-18	-101*	0.46µM*
C/C(=N\NC(=O)c1cc(-c2ccc(Br)s2)[nH]n1)c1ccncc1	.	?	8%	-8	?	-22%
Cc1ccc(S(=O)(=O)NCC2CCC(C(=O)NCCc3ccccc3)CC2)cc1 (stereo not given)	6%	-16%	.	.	.	-11%
Cc1cccc(/C=C2/Sc3ccc(C(=O)NCCCN4CCOCC4)cc3NC2=O)c1	3%	.	-12%	.	.	.
COc1cc(CNc2ncnc3c2ncn3[C@H]2CN(Cc3ccc(F)cc3)C[C@@H](CO)O2)cc(OC)c1OC	.	?	.	.	0	21µM*
CCOC(=O)c1ccc(N2C(=O)c3n[nH]c(C)c3C2c2cccnc2)cc1 (stereo not given)	3%	-24%	-17%	14	-3	-26%
C#CCN(C[C@@H]1[C@@H](OC(=O)NCc2ccco2)[C@@H](OC(=O)NCc2ccco2)Cn2c(=O)n(CCCCCC)c(=O)n21)S(=O)(=O)c1ccc(C)cc1	.	9.2µM*	.	.	-77*	15µM*
COc1cccc(CNC(=O)C(Cc2ccccc2)NS(=O)(=O)c2ccc3c(c2)oc(=O)n3C)c1 (stereo not given)	6%	?	.	.	.	?
COc1ccc(C(=O)N2CCN(Cc3ccccn3)CC2)cc1	.	18%	5%	-4	-14	4%
SMILES	TDP1 inh	DT40 TDP1 no CPT	ELG1 DNA repair	Giardia killer	IL1B secr inh	TDP1 cell CPT
O=c1c2ccccc2nc2ccc(NCc3cccs3)nn12	0%	-7%	?	-17	-29	-21%
O=C(CCN1C(=O)/C(=C\c2ccccc2Cl)SC1=S)Nc1cccnc1	10%	?	-6%	-10	-52*	-15%
O=C(C1CCN(Cc2ccc(F)cc2)CC1)N(CCO)Cc1ccccc1	4%	-17%	11%	9	-26	-3%
O=C(NCc1ccc2c(c1)OCO2)C1CC(=O)N(CCc2ccc(Cl)cc2)C1 (stereo not given)	1%	-26%	-7%	13	-9	2%
CCN(CC)CCCNC(=O)c1ccc2c(SCC(=O)O)c3c(nc2c1)CCC3	0%	.	-3%	.	.	.
O=C(Cn1ncc2c1-c1ccccc1OC2)N1CCN(Cc2ccccc2)CC1	.	?	?	-15	-6	?
COc1ccccc1/C=C/C(=O)OCC(=O)c1c[nH]c2ccccc12	-5%	21µM*	-15%	12	29	?
Cc1noc(C)c1CSc1ccccc1C(=O)O	0%	-15%	-3%	1	5	3%
O=C(/C=C/c1cn(-c2ccccc2)nc1-c1cccnc1)N1CCCC1	8%	7.3µM*	13µM*	-6	-12	8.2µM*
CN(C)C(=O)/C(C#N)=C\c1cc(Br)c(Sc2ccc(Cl)cc2)o1	3%	15µM*	?	-11	-94*	?
Cc1ccc(F)cc1C(=O)N1CCCC(c2cc(C(=O)Nc3ccccc3Cl)no2)C1 (stereo not given)	.	21µM*	.	.	23	?
CC(=O)N/C(=C\c1ccccc1)C(=O)OC(C)C(=O)c1ccccc1 (stereo not given)	.	-7%	5%	2	14	-5%
O=C(/C=C/c1ccccc1)NC(=S)Nc1ccccc1	.	?	?	23	-61*	-21%
C[C@H](CO)N1C[C@H](C)[C@H](CN(C)S(=O)(=O)c2cccc(C#N)c2)OCc2cnnn2CCCC1=O	.	-22%	.	.	-15	-10%

High-throughput results deposited in PubChem by National Center for Advancing Translational Sciences (NCATS).
